# Laboratory results reported in PubChem BioAssay AID651813 (National Center for Advancing Translational Sciences (NCATS), 2012).
# About 1,100 (52%) of roughly 2,100 compounds were called active. About 27% were inconclusive and are not listed. Calls follow the shape of the dose curve; as a rule, active = well fitted inhibition curve with a large enough effect; inconclusive = small, poorly fitted or top-dose-only effect; inactive = no such curve, though single readings can be large or run the other way. The set was probably picked from earlier hits. This is one part of the list.
# Target: DNA dC->dU-editing enzyme APOBEC-3G (Homo sapiens) (UniProt Q9HC16)
# Assay: qHTS for inhibitors of Vif-A3G interactions: Cherry picks counterscreen;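 also: hits raise yellow fluorescence by blocking Vif-driven A3G-eYFP degradation; nearly all actives have a fitted effect of over 70% in size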;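 as to max response: max response given as percent of control signal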
# Conditions: HeLa A3G-eYFP + Vif (tagged APOBEC3G with the HIV-1 protein that degrades it), eYFP fluorescence, 24 h
# How it was run: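 Readout is eYFP fluorescence (488 nm excitation, 500-530 nm emission) measured on Acumen Explorer after 24 h compound exposure, several concentrations, at 37 deg C. Cells: HeLa stably co-expressing Vif and C-terminally eYFP-tagged A3G; MG132 positive control.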
# Potency is read from the fitted curve at half-maximal effect.
# DNA dC->dU-editing enzyme APOBEC-3G (Homo sapiens), sequence (Q9HC16 whole entry, looked up): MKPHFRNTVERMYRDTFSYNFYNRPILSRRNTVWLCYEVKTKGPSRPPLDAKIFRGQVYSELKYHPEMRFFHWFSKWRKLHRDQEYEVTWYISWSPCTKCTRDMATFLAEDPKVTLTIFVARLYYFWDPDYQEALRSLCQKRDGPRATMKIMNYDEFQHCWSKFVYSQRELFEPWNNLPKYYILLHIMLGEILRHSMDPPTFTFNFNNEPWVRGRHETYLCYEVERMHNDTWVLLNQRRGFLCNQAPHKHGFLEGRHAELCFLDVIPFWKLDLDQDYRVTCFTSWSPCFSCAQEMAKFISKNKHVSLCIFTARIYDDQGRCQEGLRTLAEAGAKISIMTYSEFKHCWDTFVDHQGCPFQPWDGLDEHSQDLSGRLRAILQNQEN
Compound,max response,Potency
COCCN(CCOC)Cc1c(O)ccc2c1O/C(=C\c1ccc(C)o1)C2=O,-11.8% (inactive),–
O=C1S/C(=C\c2ccc(N3CCOCC3)o2)C(=O)N1c1ccccc1,–,1.98 µM (active)
COc1ccc(N/C=C/C(=O)c2cc(OC)c(OC)c(OC)c2)cc1,–,0.886 µM (active)
COc1cc(C(=O)N/N=C/c2ccccn2)cc(OC)c1OC,–,12.5 µM (active)
O=C(NCCc1ccccc1Cl)c1ccc(Cn2c(=O)c3cccn3c3cccnc32)cc1,–,14.6 µM (active)
COc1cc(-c2noc(C)c2/C=C/c2ccc(OC(C)=O)cc2)cc(OC)c1OC,–,0.627 µM (active)
CCOC(=O)/C=c1/s/c(=C\c2c(OC)ccc3ccccc23)c(=O)n1CC(=O)NCC1CCCO1 (centres undefined),–,11.2 µM (active)
O=[N+]([O-])c1ccccc1C=NNC(=S)NN=Cc1ccccc1[N+](=O)[O-],–,8.86 µM (active)
COc1ccc(C(=O)Nc2cc(C(C)=O)c(/C=C/N(C)C)oc2=O)cc1,–,9.94 µM (active)
COc1ccc(NC(=O)c2ccc3c(c2)c(C)c(C)n3Cc2ccc(F)cc2)cc1,–,5.17 µM (active)
O=C1[C@@H]2[C@@H](CN3CN(c4ccccc4)N=C(c4ccccc4)[C@@]23c2ccccc2)C(=O)N1c1ccccc1,3.63% (inactive),–
CCOc1ccc2nc(N3C(=O)/C(=C/c4ccc(Cl)cc4)NC3=S)sc2c1,–,18.4 µM (active)
CCN(CC)c1ccc(/C=N/NC(=O)c2ccco2)c(O)c1,–,7.9 µM (active)
Cc1ccc(-c2nc(SCCOc3ccccc3C)n3[nH]c(=O)cc3n2)cc1,23% (inactive),–
CN(C)c1ccc(/C=C/c2ccnc3ccccc23)c(N)c1,–,2.91 µM (active)
COc1ccc(NC(=O)CN2C(=O)C3(SCC(=O)N3c3ccccc3)c3ccccc32)cc1Cl (centres undefined),10.4% (inactive),–
O=C(C[n+]1cccc2cc(Cl)ccc21)c1ccc(I)cc1,–,18.4 µM (active)
CCOCCC(=O)Nc1ccc2c(c1)c(=O)n(C)n2C/C=C/c1ccccc1,–,11.2 µM (active)
CCN(CC)S(=O)(=O)c1cc([N+](=O)[O-])ccc1N=Nc1c(O)[nH]c2ccccc12,–,23.1 µM (active)
COc1ccc(N/C=C2\C(=O)CCc3c2oc2cc(Cl)c(O)c(Cl)c32)cc1,-5.39% (inactive),–

Compound,max response,Potency
COc1ccc2nc(NC(=S)NC(=O)c3ccco3)sc2c1,-0.487% (inactive),–
CN1CCCc2cc(/C=C/c3ccnc4ccccc34)ccc21,–,5.8 µM (active)
Cc1cc(-n2c(SCC(=O)Nc3ccc(Br)cc3)nc3n[nH]c(C)c3c2=N)ccc1Cl,-13.3% (inactive),–
Cc1cc(N2CCCC2)ccc1/C=C1\NC(=S)N(C)C1=O,–,1.64 µM (active)
CC(C)OC(=O)c1ccc(NCc2cc(O)ccc2O)cc1Cl,-19.4% (inactive),–
CC(=O)c1cccc(-c2ccnc3c2CC(C(=O)NCc2ccco2)O3)c1 (centres undefined),–,1.58 µM (active)
Cc1sc2nc(SCC(=O)N3CCOCC3)[nH]c(=O)c2c1-c1ccccc1,-5.17% (inactive),–
CN1/C(=C/C=C(/C#N)C(N)=O)C(C)(C)c2ccccc21,–,9.94 µM (active)
Brc1ccc2c(c1)C(c1cccnc1)=NNC(c1cccs1)=N2,–,8.86 µM (active)
C=CCNC(=O)C(C#N)c1nc2ccccc2nc1N1CCN(Cc2ccccc2)CC1 (centres undefined),-10.2% (inactive),–
O=C(O)CCCN1C(=O)/C(=C\C(Cl)=C\c2ccccc2)SC1=S,–,5.59 µM (active)
CCN1C(=O)/C(=C/c2ccc(N3CCCC3)cc2)NC1=S,47.9% (inactive),–
O=C(Nc1ccc(Cl)cn1)c1cccc(S(=O)(=O)N2CCCCCC2)c1,1.56% (inactive),–
CCN(CC)c1ccc(/C=C/C(=O)c2ccc(Br)cc2)cc1,26.9% (inactive),–
CCC(C)n1c(NC(=O)c2ccccc2)c(C#N)c2nc3ccccc3nc21 (centres undefined),–,18.4 µM (active)
CCOC(=O)c1cc2n(c1N)-c1ccccc1C2=O,-28.5% (inactive),–
S=C(NCCSCc1ccc(Cl)cc1)Nc1ccccc1,-13.3% (inactive),–
CCC(=O)NC(=S)Nc1cccc(Cl)c1N1CCCC1,-18% (inactive),–
COc1ccc(S(=O)(=O)NCc2ccccn2)cc1NC(=O)c1ccc(C)cc1,–,11.2 µM (active)
CC1=C(C(=O)Nc2cccc(F)c2)C(c2ccsc2)C2=C(CC(C)(C)CC2=O)N1 (centres undefined),–,1.98 µM (active)

Compound,max response,Potency
O=CNc1ccc2c3c(cccc13)-c1ccccc1-2,–,11.2 µM (active)
CC(C)N1CCc2c(sc(NC(=O)c3ccc(S(=O)(=O)N4CCOCC4)cc3)c2C#N)C1,–,8.2 µM (active)
CC(=O)c1cccc(NC(=O)C2CCCN(S(=O)(=O)c3cccc4nonc34)C2)c1 (centres undefined),11.2% (inactive),–
COc1cccc(N2CC(O)=C(c3nc4ccccc4c(=O)[nH]3)C2=N)c1,–,2.23 µM (active)
COc1ccc(C2CC(c3ccncc3)=NN2c2ccc(S(N)(=O)=O)cc2)cc1 (centres undefined),–,5.17 µM (active)
CN(C)c1ccccc1-c1cc(NC=O)c2ncc(-c3cccc(C(F)(F)F)c3)n2c1,–,12.5 µM (active)
COc1cccc(C2CC(c3ccccc3)=NN2S(=O)(=O)c2ccc(C)cc2)c1OC (centres undefined),–,18.4 µM (active)
CCOC1=C2CN(S(=O)(=O)c3ccc(C)cc3)[C@H](c3cccc4ccccc34)C[C@H]2C(C#N)(C#N)C(C#N)(C#N)C1,-20.1% (inactive),–
O=c1oc2c3c4c(cc2c(C(F)(F)F)c1CCN1CCOCC1)CCCN4CCC3,–,2.31 µM (active)
Cn1cccc1/C=C1\SC(=Nc2ccccc2)NC1=O,–,2.5 µM (active)
O=C(CCCCl)Oc1ccc2cc(-c3ccc4ccccc4n3)c(=O)oc2c1,32.5% (inactive),–
Nc1c(C(=O)N/N=C/c2cccnc2)oc2nc(-c3ccccc3)cc(-c3ccco3)c12,–,8.2 µM (active)
N#CC1=C(N)C(C#N)(C#N)[C@H](c2c(F)cccc2F)[C@H]2CC3(CC=C12)OCCO3,–,16.4 µM (active)
Cc1ccc(NC(=O)C(=Cc2ccc(C(=O)O)cc2)C(=O)Nc2ccc(C)cc2C)c(C)c1,–,7.04 µM (active)
CCN(CC)c1nc(C)c(C(=S)Nc2cc([N+](=O)[O-])ccc2Cl)s1,-7.53% (inactive),–
Cc1ccc(NC(=O)/C=C/c2ccc([N+](=O)[O-])s2)cc1,–,5.17 µM (active)
CCN(CC)c1ccc(/C=C/C2=C3C=CC=CC3NC=C2)cc1 (centres undefined),–,20.6 µM (active)
Cc1cc2nc3c(=O)n(C4CCCCC4)c(=O)[nH]c3nc2cc1N,–,7.31 µM (active)
Cc1ccc(NC(=O)c2ccc([N+](=O)[O-])s2)cc1S(=O)(=O)N1CCOCC1,-5.77% (inactive),–
